We go through 28 compounds from PubChem BioAssay (NCATS).

Inconclusive results are not listed. A number with no mark means an inactive call. The source made the active and inactive calls. Calls come from the whole dose curve; as a rule, active = well fitted curve in the direction sought with a large enough effect; inconclusive = small, poorly fitted or top-dose-only effect, or another doubt; inactive = no such curve, though single readings can be large; an effect the other way counts as inactive or inconclusive.

The target of test [1] is Rap guanine nucleotide exchange factor 3 (Homo sapiens) (UniProt O95398). Put plainly: Confirmatory qHTS for antagonist of cAMP-regulated guanine nucleotide exchange factor 3 (EPAC1) (AID 1645880).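 For activity, negative = inhibition: plate controls were DMSO only for no effect and full effect of the ATA control for full effect.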 Note: nearly all actives have a fitted effect of over 55% in size. Note: potency is the fitted concentration of half-maximal effect. The conditions noted are these: EPAC1 Rap1B-BODIPY-GDP exchange, fluorescence; activity, negative = inhibition: at 115 µM (top of the series). Put shortly:
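Nucleotide exchange uses 100 nM EPAC1, 250 nM RAP1B-BODIPY-GDP and 50 uM GDP, with compounds in a concentration-titration series. After 5 min at room temperature, fluorescence (480 nm ex/540 nm em) is read every 5 min for 30 min. Data are normalized to control ATA and DMSO.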
In general terms: Quantitative high-throughput screening tests each substance at several concentrations.

Test [2] has the same target. Put plainly: Confirmatory qHTS for agonist of cAMP-regulated guanine nucleotide exchange factor 3 (EPAC1) (AID 1645881).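 For activation: EPAC1 catalysed release of BODIPY-GDP from Rap1B seen as fluorescence loss; 100% = effect of cAMP agonist control.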 Note: nearly all actives have a fitted effect of over 75% in size. Note: potency is the fitted concentration of half-maximal effect.
In test [3] the target is Rap guanine nucleotide exchange factor 4 (Homo sapiens) (UniProt Q8WZA2). Put plainly: Confirmatory qHTS for agonist of cAMP-regulated guanine nucleotide exchange factor 4 (EPAC2) (AID 1645884). For activation: % is set by controls: 0 for no effect and ±100 for the full control effect.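 Note: nucleotide exchange releases bodipy-GDP from Rap1 and this lowers its fluorescence; nearly all actives have a fitted effect of over 65% in size.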 Note: potency is the fitted concentration of half-maximal effect.
Chain of Rap guanine nucleotide exchange factor 4 (Homo sapiens) (Q8WZA2 whole entry, looked up): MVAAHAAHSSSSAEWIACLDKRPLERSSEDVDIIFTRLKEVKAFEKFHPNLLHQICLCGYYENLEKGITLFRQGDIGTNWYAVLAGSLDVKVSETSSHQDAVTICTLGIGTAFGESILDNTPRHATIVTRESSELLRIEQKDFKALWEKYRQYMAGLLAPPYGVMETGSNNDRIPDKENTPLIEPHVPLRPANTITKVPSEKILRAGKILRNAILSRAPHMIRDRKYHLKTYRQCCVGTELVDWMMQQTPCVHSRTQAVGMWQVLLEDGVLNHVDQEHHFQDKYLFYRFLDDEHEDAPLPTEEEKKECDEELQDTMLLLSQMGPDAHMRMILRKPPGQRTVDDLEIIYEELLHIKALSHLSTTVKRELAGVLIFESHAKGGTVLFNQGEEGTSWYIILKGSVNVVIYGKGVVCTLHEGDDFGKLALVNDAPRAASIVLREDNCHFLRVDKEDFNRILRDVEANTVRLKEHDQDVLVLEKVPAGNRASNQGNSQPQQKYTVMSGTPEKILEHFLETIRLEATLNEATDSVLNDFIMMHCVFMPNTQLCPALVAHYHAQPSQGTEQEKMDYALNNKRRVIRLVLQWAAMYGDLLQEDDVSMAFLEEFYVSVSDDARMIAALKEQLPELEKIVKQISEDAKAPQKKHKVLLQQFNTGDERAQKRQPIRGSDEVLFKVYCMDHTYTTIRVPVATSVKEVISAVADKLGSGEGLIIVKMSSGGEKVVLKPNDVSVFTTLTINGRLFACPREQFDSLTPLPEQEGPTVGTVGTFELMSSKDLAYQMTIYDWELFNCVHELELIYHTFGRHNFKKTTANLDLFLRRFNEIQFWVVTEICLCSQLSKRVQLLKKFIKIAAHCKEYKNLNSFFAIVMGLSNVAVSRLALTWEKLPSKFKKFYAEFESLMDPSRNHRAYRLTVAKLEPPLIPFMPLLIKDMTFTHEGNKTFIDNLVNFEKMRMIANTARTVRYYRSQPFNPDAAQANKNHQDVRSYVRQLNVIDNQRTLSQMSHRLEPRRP
Test [4] concerns the target Rap guanine nucleotide exchange factor 3 (Homo sapiens) (UniProt O95398). Put plainly: Counterscreen qHTS for antagonist of cAMP-regulated guanine nucleotide exchange factor 3 (EPAC1) (AID 1645888).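 Note: fluorescence loss as bound BODIPY-GDP is released from Rap1B; % of control where 0% means no effect.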 Put shortly: (§1)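 Measured: fluorescence of BODIPY-GDP bound to Rap1B, which falls as exchange proceeds. Conditions include 50 uM competing GDP, 5 and 30 min reads, and a later cAMP challenge for antagonist detection.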
On the technique in general: The purpose of a counterscreen is to sort out artefacts and off-target activity.

For test [5] the target is unchanged. Put plainly: Counterscreen qHTS for agonist of cAMP-regulated guanine nucleotide exchange factor 3 (EPAC1) (AID 1645889). For activation: % of control where 0% means no effect. Note: nearly all actives have a fitted effect of over 40% in size. Note: potency is the fitted concentration of half-maximal effect. Put shortly:
as §1

Chain of Rap guanine nucleotide exchange factor 3 (Homo sapiens) (O95398 whole entry, looked up): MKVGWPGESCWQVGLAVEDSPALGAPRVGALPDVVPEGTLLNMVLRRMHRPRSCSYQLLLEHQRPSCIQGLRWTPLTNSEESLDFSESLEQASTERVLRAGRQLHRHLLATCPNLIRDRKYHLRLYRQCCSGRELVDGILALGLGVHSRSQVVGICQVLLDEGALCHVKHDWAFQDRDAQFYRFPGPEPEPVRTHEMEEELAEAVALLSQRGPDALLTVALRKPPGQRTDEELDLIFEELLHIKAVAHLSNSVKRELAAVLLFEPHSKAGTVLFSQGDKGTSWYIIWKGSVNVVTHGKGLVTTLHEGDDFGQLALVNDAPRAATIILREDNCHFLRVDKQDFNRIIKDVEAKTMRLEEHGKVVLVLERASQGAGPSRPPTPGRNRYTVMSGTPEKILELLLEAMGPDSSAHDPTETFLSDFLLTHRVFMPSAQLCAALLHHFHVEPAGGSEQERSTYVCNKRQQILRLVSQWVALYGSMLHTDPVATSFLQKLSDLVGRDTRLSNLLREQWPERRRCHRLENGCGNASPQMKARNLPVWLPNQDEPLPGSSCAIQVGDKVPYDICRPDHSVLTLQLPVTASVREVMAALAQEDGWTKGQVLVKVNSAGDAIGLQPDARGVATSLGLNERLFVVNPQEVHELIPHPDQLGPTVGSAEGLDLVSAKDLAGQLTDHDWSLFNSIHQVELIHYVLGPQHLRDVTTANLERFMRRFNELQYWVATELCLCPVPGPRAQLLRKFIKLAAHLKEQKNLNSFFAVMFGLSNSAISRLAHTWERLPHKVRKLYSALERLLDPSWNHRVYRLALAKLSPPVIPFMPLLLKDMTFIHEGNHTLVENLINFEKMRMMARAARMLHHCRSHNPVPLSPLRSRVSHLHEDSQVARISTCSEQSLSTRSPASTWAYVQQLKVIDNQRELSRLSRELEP

`CC(=O)c1ccc(NC(=O)c2ccc3c(c2)C(=O)N(c2ccccn2)C3=O)cc1`: the Potency in test [1] is 8.49 µM (active). Moreover, the Potency result in test [2], in test [3] and in test [4] was “inactive” in each case.

With `Nc1[nH]n2c(=O)cc(-c3ccccc3)nc2c1N=Nc1ccc(S(N)(=O)=O)cc1`, the Potency result in test [1], in test [2], in test [3] and in test [4] was “inactive” throughout.

As to `CCCCCCc1cc2cc(-c3nnc(-c4ccc(C)cc4)o3)c(=O)oc2cc1O`, the Potency result in test [1], in test [2], in test [3] and in test [4] was “inactive” throughout.

Take `COc1ccc(C(C#N)N2CCC(c3ccccc3)=N2)cc1OC` (stereo unspecified): the Potency entry in test [1], in test [2], in test [3] and in test [4] was “inactive” in each case.

`Cc1oc2cc([N+](=O)[O-])c(O)c([N+](=O)[O-])c2c1C(=O)c1ccc(Br)cc1`: the Potency in test [1] is 75.7 µM (active). In addition, the Potency result in test [2], in test [3] and in test [4] was “inactive” in each case.

As for `COc1ccc(NC(=O)COC(=O)c2ccc(S(=O)(=O)N(C)c3ccccc3OC)cc2)cc1OC`, the Potency result in test [1], in test [2], in test [3] and in test [4] was “inactive” throughout.

Regarding `CC(C)NC(=O)c1sc(=S)n2c1[nH]c(=O)c1ccc(C(=O)NCCc3ccc(Cl)cc3)cc12`, the Potency in test [1] was 50.1 µM (active). For the same compound, in test [2], the Potency result is “inactive”. In test [3], the activation is 4.17% [at 17.1 µM, percent relative to cAMP agonist control]. In addition, the activity change, negative = inhibition in test [4] is -15.1% [at 30.8 µM].

For the compound `CCCOc1ccccc1NC(=O)c1c(-c2ccccc2)noc1C`, the Potency result in test [1], in test [2], in test [3] and in test [4] was “inactive” throughout.

Consider `CCSc1oc(-c2cccs2)nc1S(=O)(=O)c1ccccc1`, for which the Potency entry in test [1], in test [2], in test [3] and in test [4] was “inactive” throughout.

In the case of `Cc1nc2ccccc2c(=O)n1N(c1ccccc1)c1ccccc1`, the Potency result in test [1] and in test [2] was “inactive” throughout. In addition, in test [3], the activation is -5.22% [at 17.1 µM, percent relative to cAMP agonist control]. In test [4], the activity change, negative = inhibition was 9.75% [at 30.8 µM].

In the case of `COc1ccc(OC)c(C(=O)c2ccc(Cl)cc2)c1`, the Potency entry in test [1] and in test [2] was “inactive” each time. The activation in test [3] was 8.77% [at 17.1 µM, percent relative to cAMP agonist control]. Further, the activity change, negative = inhibition in test [4] is 5.43% [at 30.8 µM].

For the compound `CCc1nc2c(OCc3ccc(C(F)(F)F)cc3)cccn2c1N(C)C(=O)c1ccc(OC)cc1`, the Potency result in test [1] and in test [2] was “inactive” each time. For the same compound, in test [3], the activation was 16% [at 17.1 µM, percent relative to cAMP agonist control]. The activity change, negative = inhibition in test [4] is -20.8% [at 30.8 µM].

With `Cc1cc(C)nc(SCC(=O)c2ccc(F)c(C)c2)n1`, the Potency entry in test [1], in test [2], in test [3] and in test [4] was “inactive” each time.

Turning to `COC(=O)C1=CN(c2c(C)cc(C)cc2C)C(N)=C(C#N)C1c1cccc(F)c1` (stereo unspecified), the Potency entry in test [1], in test [2], in test [3] and in test [4] was “inactive” in each case.

Turning to `CCSc1nc(-c2ccccc2)nc2c1CCCC2`, the Potency entry in test [1], in test [2], in test [3] and in test [4] was “inactive” each time.

Turning to `COc1cc(/C=C2\C(=N)N3N=C(S(C)(=O)=O)SC3=NC2=O)ccc1OS(=O)(=O)c1ccc(C)cc1`, the Potency in test [1] is 60.1 µM (active). Also, the Potency result in test [2], in test [3] and in test [4] was “inactive” throughout.

In the case of `COC(C(=O)Nc1ccc(Br)cc1F)c1ccccc1` (stereo unspecified), the Potency entry in test [1], in test [2], in test [3] and in test [4] was “inactive” each time.

As for `CCOC(=O)C1Nc2c(F)cc(C)cc2C2c3ccccc3CC12` (stereo unspecified), the Potency result in test [1], in test [2], in test [3] and in test [4] was “inactive” throughout.

`CCC(=O)NC(c1ccc(C)cc1)c1cc([N+](=O)[O-])c2cccnc2c1O` (stereo unspecified): the Potency in test [1] was 53.6 µM (active). Also, the Potency result in test [2], in test [3], in test [4] and in test [5] was “inactive” each time.

In the case of `CCN(CC(=O)Nc1ccccc1C(=O)NC1CC1)Cc1cccs1`, the Potency entry in test [1], in test [2], in test [3], in test [4] and in test [5] was “inactive” each time.

As to `CC(=O)OCCNc1cc(N2CCN(C)CC2)c2noc3c2c1C(=O)c1ccccc1-3`, the Potency result in test [1], in test [2], in test [3], in test [4] and in test [5] was “inactive” each time.

As to `COc1ccc(-c2csc3ncn(-c4ccc(C)cc4)c(=O)c23)cc1OC`, the Potency result in test [1], in test [2], in test [3], in test [4] and in test [5] was “inactive” throughout.

With `CN(CCC#N)C(=O)COC(=O)c1c2c(nc3ccccc13)/C(=C\c1ccco1)CC2`, the Potency in test [1] is 9.53 µM (active). Further, the Potency entry in test [2], in test [3], in test [4] and in test [5] was “inactive” each time.

On to `Cc1ccc(Cc2c(-c3cccc(Cl)c3)nc3ccc(Br)cn23)cc1`, for which the Potency in test [1] is 75.7 µM (active). Besides, the Potency result in test [2], in test [3], in test [4] and in test [5] was “inactive” in each case.

With `CC(=NNC(=O)c1ccncc1)c1ccc2ccccc2c1O`, the Potency result in test [1] and in test [4] was “inactive” in each case. Further, the Potency in test [2] was 100 µM (active); in test [3], 112 µM (active); in test [5], 39.8 µM (active).

`O=C1c2ccccc2S(=O)(=O)c2cc(N3CCC(C(=O)N4CCCCC4)CC3)ccc21`: the Potency result in test [1] and in test [4] was “inactive” in each case. Moreover, the Potency was 89.1 µM (active) in test [2], 100 µM (active) in test [3] and 56.2 µM (active) in test [5].

As to `CCOC(=O)C(C)Sc1ncnc2c1nnn2-c1ccc(F)cc1` (stereo unspecified), the Potency result in test [1] and in test [2] was “inactive” in each case. The activation in test [3] is 3.03% [at 17.1 µM, percent relative to cAMP agonist control]. Further, in test [4], the activity change, negative = inhibition is -4.79% [at 30.8 µM].

Consider `COc1cc(/C=C2\SC(=Nc3ccc(Cl)c(C(=O)O)c3)NC2=O)c(Br)c(Br)c1O`, for which the Potency in test [1] is 2.82 µM (active). Also, the Potency entry in test [2] was “inactive”. Also, the activation in test [3] is 9.28% [at 17.1 µM, percent relative to cAMP agonist control]; in test [5], 0.17% [at 30.8 µM]. The activity change, negative = inhibition in test [4] was -1.87% [at 30.8 µM].
